# IMPase Li cell: membrane-permeable IMPase blocker, potentiated with lithium | CHO-M1 cells, IP1 TR-FRET (IP-One), carbachol + lithium | 210,000 tested, 0.35% active | Potency, µM (highest dose often 59.4 µM), inactives show at the top dose activity, negative = IMPase inhibition, usual class: inhibitors; active = well fitted inhibition curve with a large enough effect; inconclusive = small, poorly fitted or top-dose-only effect; inactive = no such curve, though single readings can be large or run the other way;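 note: IP1 builds up when IMPase is blocked and the TR-FRET signal falls; potency is the fitted concentration of half-maximal effect; plate controls were basal vehicle for no effect and high inhibitor control for full effect; nearly all actives have a fitted effect of over 50% in size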
#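 IP1 accumulation measured by competitive TR-FRET in lysed CHO-M1 cells after 30 min compound exposure at 37C, with a small lithium addition to potentiate weak responses. Hill-equation AC50 from ratio and donor-channel data.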
# HPGD block: inhibitors of human 15-hydroxyprostaglandin dehydrogenase (HPGD). purified HPGD, NADH fluorescence kinetic, PGE2 substrate. Potency, µM, for the others: at the top dose activity change, negative = inhibition, hits mostly inhibitors. 150,000 tested, 4.3% active. AID 894; note: potency is the fitted concentration of half-maximal effect
#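 NADH formation kinetics: reaction with 30 uM PGE2 and 1 mM NAD+ (final), 20 nM enzyme, Tris-HCl pH 8 with Tween 20, after 15 min compound preincubation at room temperature. Fluorescence change, last versus first of five reads.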
# PNC inhibitor: inhibitors of perinucleolar compartment assembly | PC3M PTB-GFP, PNC prevalence imaging, 16 h; active compounds read low | activity change (PNC), negative = inhibition, % at 10 µM | 140,000 tested, 3.1% active;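 active = readout at or below -70, meaning at least 70% loss of cells showing the perinucleolar compartment, a nuclear body marking cancer cells; inconclusive = readout between -30 and a set limit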;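 note: plate controls were DMSO wells for no effect and camptothecin positive control wells for full effect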
#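 Read-out is percentage of cells bearing a perinucleolar compartment, from automated 20x imaging of fixed, Hoechst-stained PC3M PTB-GFP cells. Cells were seeded 4 h, then exposed 16 h to compound (23 nl of library stock) in duplicate plates.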
# IMPase cell inh: cell-permeable inhibitors of inositol monophosphatase (IMPase) | 120,000 tested, under 10 active | CHO-M1 cells, IP1 accumulation, HTRF TR-FRET ratio | inhibition (IP1 accumulation), % at 46.1 µM; active = well fitted curve in the direction sought with a large enough effect in the signal ratio, not every such curve was filed as active; inconclusive = small, poorly fitted or top-dose-only effect, or a change in a side signal; inactive = no such curve, though single readings can be large or run the other way; the % refers to the signal ratio;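 note: cells stimulated with carbachol in lithium chloride buffer; plate controls were DMSO basal wells for no effect and reference inhibitor wells for full effect; higher means more IMPase inhibition seen as more IP1 and lower FRET ratio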
#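 The IP-One HTRF competitive assay in carbachol-stimulated CHO-M1 cells quantifies cellular IP1. Compounds spanned up to 46 uM final, and activity is expressed as AC50 from concentration-response fits of the ratio and donor data.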
# ALDH1A1 inh: blocks purified human ALDH1A1 activity; Purified ALDH1A1, NADH fluorescence, propionaldehyde substrate; Potency, µM (titrated, usually from 75.3 µM), without a hit: top-dose activity, negative = inhibition, usual class: inhibitors; 220,000 tested, 7.3% active; AID 1030;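 note: potency is the fitted concentration of half-maximal effect; plate controls were no enzyme wells and a reference inhibitor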
# Target sequence (P00352 whole entry, looked up): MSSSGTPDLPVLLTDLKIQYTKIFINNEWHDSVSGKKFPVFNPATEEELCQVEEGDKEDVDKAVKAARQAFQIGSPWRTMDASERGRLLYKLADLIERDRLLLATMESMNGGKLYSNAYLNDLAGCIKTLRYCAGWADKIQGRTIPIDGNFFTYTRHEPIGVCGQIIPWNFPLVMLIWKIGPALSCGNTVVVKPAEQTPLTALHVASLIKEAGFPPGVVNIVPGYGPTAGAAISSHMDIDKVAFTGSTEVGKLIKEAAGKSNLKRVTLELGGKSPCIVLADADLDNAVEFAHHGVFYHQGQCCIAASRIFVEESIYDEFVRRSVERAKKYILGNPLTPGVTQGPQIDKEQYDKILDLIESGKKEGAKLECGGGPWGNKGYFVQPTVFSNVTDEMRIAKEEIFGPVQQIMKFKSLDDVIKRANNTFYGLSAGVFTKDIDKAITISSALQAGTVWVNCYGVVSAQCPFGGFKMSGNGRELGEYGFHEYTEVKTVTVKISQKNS
# The depositor's hits bear a star; ? = inconclusive; / = no result given; [ ] = dose if it differs, or a comment. Sampled rows, rich in hits. Any-hit rate of the full collection: about 11%. Unless noted, calls come from the whole dose curve; as a rule, active = well fitted inhibition curve with a large enough effect (not every such curve was filed as active); inconclusive = small, poorly fitted or top-dose-only effect, or another doubt; inactive = no such curve, though single readings can be large or run the other way. Unless noted, % is set by controls: 0 for no effect and ±100 for the full control effect.
SMILES,IMPase Li cell,HPGD block,PNC inhibitor,IMPase cell inh,ALDH1A1 inh
O=C(c1nc2ccccn2c1CN1CCC(Cc2ccccc2)CC1)N1CCCC1,15.7%,/,/,/,11.2µM*
COC(=O)C1SCC2C(=O)N(Cc3ccc(Cl)c(Cl)c3)CC(=O)N21 (configuration not stated),4.6%,/,/,/,?
Cc1ccc(-c2ccc(CCC(=O)O)o2)cc1,-10.3%[38.3 µM],-18.6%,-2.1,1.8,?
Cc1noc(C)c1C(=O)N1CCC[C@@]2(CCN(c3ccccn3)C2)C1,2.1%,-15.8%,/,/,-12.0%
O=C(CCSCc1ccccc1F)NCCc1ccccc1,-1.2%,/,/,/,?
Cc1nc(N2CCOCC2)nc(OCCN2CCOCC2)c1[N+](=O)[O-],-6.4%,-0.5%,?,/,-1.8%
CCC1(C)CC(CC(=O)O)(c2ccccc2OC)CCO1 (configuration not stated),16.4%[38.3 µM],1.0%,-18.2,-5.4,4.3%
O=C(COc1ccc(S(=O)(=O)NC2CCCCC2)cc1)NCCC1=CCCCC1,9.2%,-5.5%,15.2,9.8,7.08µM*
COC(=O)CCCCCN1C(=O)NC(c2ccccc2)C(C(=O)OCc2ccccc2)=C1C (configuration not stated),14.8%,-6.4%,-92.3*,/,?
CC(=O)CSCc1ccccn1,-0.1%,-7.4%,/,/,3.55µM*
Cn1cccc1C(=O)N1CCC2(CC1)CCN(C(c1ccccc1)c1ccccc1)CC2,12.9%,-1.5%,/,/,-1.1%
Cc1ccc([N+](=O)[O-])cc1-c1[nH]c(-c2ccc(O)c(O)c2)nc1-c1ccccc1,32.9%[38.3 µM],0.8%,5.4,-0.8,22.4µM*
S=C(Nc1ccc(Cl)cc1Cl)NC1CCN(Cc2ccccc2)CC1,-0.7%,-4.1%,37.8,/,8.91µM*
CC(C)c1ccc(NS(=O)(=O)c2ccc3nc(-c4ccccc4)[nH]c3c2)cc1,/,/,/,4.8,/
CCOC(=O)C1(CC2CCCCO2)CCN(S(=O)(=O)c2cc(C)cs2)CC1 (configuration not stated),0.1%,/,/,/,10µM*
Cc1ccc(NC(=O)c2ccc(Nc3c([N+](=O)[O-])cc([N+](=O)[O-])cc3[N+](=O)[O-])cc2)cc1,7.0%,-7.2%,-16.0,/,0.562µM*
c1cncc(-c2cc(-c3cc(-c4cccnc4)n[nH]3)[nH]n2)c1,-2.9%,-9.0%,/,/,25.1%[13.5 µM]
O=C(Cc1cccs1)N1CCC(c2nc3c(nnn3Cc3ccccc3)c(=O)[nH]2)CC1,-19.1%[38.3 µM],4.47µM*,-13.8,7.6,?
NC(=S)c1ncc(C(F)(F)F)cc1Cl,/,/,/,/,28.2µM*
S=c1[nH]nc(-c2n[nH]c3c2CCC3)n1/N=C/C=C/c1ccco1,/,/,/,/,7.08µM*
COc1cc(CC(C#N)(CO)c2nc3ccccc3[nH]2)ccc1OC(F)F (configuration not stated),-0.2%,-8.4%,30.5,/,-1.2%
NCCCCCCN,-13.5%,-6.4%,/,/,1.6%
Cc1c(C(=O)OCc2ccccc2)[nH]c2c1C(=O)CC(c1ccc(N(C)C)cc1)C2 (configuration not stated),/,/,/,-1.4,/
Cc1ccc(CN2C(=O)N/C(=C/c3ccc4c(c3)n(C)c(=O)n4C)C2=O)cc1,-12.3%,/,/,/,?
S=c1[nH]nc(-c2ccco2)n1/N=C/C=C/c1ccco1,6.0%,14.1µM*,?,/,-8.3%
SMILES,IMPase Li cell,HPGD block,PNC inhibitor,IMPase cell inh,ALDH1A1 inh
CCOC(=O)c1cnc(SCc2cccc(C)c2)nc1N,9.5%,?,?,7.8,25.1µM*
O=C(O)c1ccc(S(=O)(=O)N=Nc2c(O)[nH]c3ccccc23)cc1,-2.2%,?,/,/,?
CC(=O)c1ccc(-n2nnnc2SCC(=O)N2CCc3ccccc3C2)cc1,-0.5%,-14.2%,-81.5*,3.4,?
O=C(Nc1cnn(Cc2ccc(F)cc2)c1)c1cc(-c2cccs2)on1,-0.7%[38.3 µM],-26.6%,?,4.5,?
CCC(C)NS(=O)(=O)c1ccc(OCC(=O)Nc2ccc3c(c2)OCO3)cc1 (configuration not stated),-7.9%[38.3 µM],-14.9%,8.5,2.3,1.26µM*
CCC1(C)Cc2c(sc3nc(SCC(=O)O)[nH]c(=O)c23)CO1 (configuration not stated),-1.2%,?,-102.3*,0.8,?
CC(=O)Nc1ccc(C(=O)CSc2nc3ccccc3n2CC(=O)N2CCCC2)cc1,-9.9%[38.3 µM],?,36.3,4.4,25.1µM*
CC(C)N(CC#CCC1(O)c2ccccc2-c2ccccc21)CCO,9.8%,-9.1%,7.4,7.0,20µM*
O=C(O)/C(=C\c1cccc([N+](=O)[O-])c1)c1ccc(S(=O)(=O)N2CCCCC2)s1,/,/,/,/,3.98µM*
